According to PubChem BioAssay AID1851 (National Center for Advancing Translational Sciences (NCATS), 2009):
The whole screen tested about 16,000 compounds, of which about 5,800 (36%) were called active. Another 23% or so got no clear call; they are omitted. The call rests on the fitted dose curve; in most records, active means well fitted curve in the direction sought with a large enough effect; inconclusive means small, poorly fitted or top-dose-only effect, or effect the other way; inactive means no such curve, though single readings can be large or run the other way. Some of the results follow.

Target: Cytochrome P450 2C19 (Homo sapiens) (UniProt P33261)
Sequence (P33261 whole entry, looked up): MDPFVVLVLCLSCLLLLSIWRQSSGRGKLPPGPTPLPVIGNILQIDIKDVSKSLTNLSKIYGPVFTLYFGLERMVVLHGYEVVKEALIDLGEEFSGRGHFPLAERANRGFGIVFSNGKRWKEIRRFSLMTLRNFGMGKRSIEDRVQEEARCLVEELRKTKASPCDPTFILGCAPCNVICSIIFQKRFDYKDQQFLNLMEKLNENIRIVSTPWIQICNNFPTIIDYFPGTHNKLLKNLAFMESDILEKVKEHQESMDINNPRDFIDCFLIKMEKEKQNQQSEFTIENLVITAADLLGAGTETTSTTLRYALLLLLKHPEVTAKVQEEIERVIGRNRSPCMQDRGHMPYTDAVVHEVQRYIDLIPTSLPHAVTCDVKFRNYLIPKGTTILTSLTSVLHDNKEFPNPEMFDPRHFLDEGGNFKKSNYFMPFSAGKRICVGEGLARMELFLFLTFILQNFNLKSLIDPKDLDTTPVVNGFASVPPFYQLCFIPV
Test: Cytochrome panel assay with activity outcomes
Details: recombinant CYP, pro-luciferin dealkylation, luminescence, p450-cyp2c19; series mostly up to 57.1 µM
On the % scale 0 is the no-effect control and ±100 the full control effect.

| Compound | AC50 | activity, negative = inhibition |
| --- | --- | --- |
| Cc1cc(NC(=S)NC(=O)CC(C)C)ccc1Br | 3.55 µM (active) | – |
| O=C(Nc1ccc2oc(=O)c(C(=O)O)cc2c1)Oc1ccccc1 | – | 18.7% [at 11.4 µM] (inactive) |
| COc1ccc(-c2noc(CCCC(=O)NCCc3ccccc3)n2)cc1OC | 7.08 µM (active) | – |
| COc1ccc2[nH]cc(CCNc3ccnc(-c4cccc(NS(C)(=O)=O)c4)n3)c2c1 | 10 µM (active) | – |
| COc1ccc(CNc2ccnc(-c3c(C)noc3C)n2)c(OC)c1 | 1.58 µM (active) | – |
| COC(=O)[C@@]1(Cc2ccc(F)cc2)[C@H]2c3cc(C(=O)N4CCCC4)n(CCc4c[nH]c5ccccc45)c3C[C@H]2CN1C(=O)c1ccccc1 | 10 µM (active) | – |
| CCOC(=O)c1c(C)nc2sc3c(=O)n(-c4ccc(C)cc4)cnc3c2c1-c1ccc(OC)cc1 | 1.26 µM (active) | – |
| CCN(CCCc1ccccc1)CCCc1ccccc1 | – | -5.51% [at 25.6 µM] (inactive) |
| Cc1onc(-c2c(Cl)cccc2Cl)c1C(=O)N1CCc2ccccc2C1 | 2.82 µM (active) | – |
| CC1=NN(c2ccc(C)cc2C)C(=O)C1C(c1ccccc1)C1C(=O)N(c2ccc(C)cc2C)N=C1C (centres undefined) | 4.47 µM (active) | – |
| COc1ccc(CCn2c(C)cc(C(=O)CSc3nc(N)cc(=O)[nH]3)c2C)cc1 | 3.55 µM (active) | – |
| O=C(Nc1ccc(F)cc1)c1ccc(-n2ccnc2)nc1 | 0.0708 µM (active) | – |
| COc1cc(/C=C(/C#N)c2nc3ccccc3[nH]2)ccc1Oc1ncccc1[N+](=O)[O-] | 3.98 µM (active) | – |
| CN1CCN(c2ncc3nc(-c4cccs4)c(=O)n(CCc4ccccc4)c3n2)CC1 | inactive | – |
| CO/N=C(/CNC(=O)c1cccc(Cl)c1)c1ccc(Cl)cc1 | 0.708 µM (active) | – |
| C1COC(NC(C2CC2)C2CC2)=N1 | inactive | – |
| CCNc1ncc2nc(-c3cn(C)c4ccccc34)c(=O)n(CCC#N)c2n1 | inactive | – |
| Cc1ccc(S(=O)(=O)/C(C#N)=C/c2c(N3CC(C)OC(C)C3)nc3ccccn3c2=O)cc1 (centres undefined) | 14.1 µM (active) | – |
| CC(C)CC1CC(=O)OC1(C)C(=O)CSc1nc2ccccc2s1 (centres undefined) | 7.94 µM (active) | – |
| CCOCC(=O)Nc1cc(C(=O)Nc2cccc(C)c2C)ccc1Cl | inactive | – |
| CNC(=S)N1CCN(c2ccccc2OC)CC1 | 7.08 µM (active) | – |
| COc1ccc2c(c1)C(=O)N(CCc1ccc(S(=O)(=O)NC(=O)NC3CCCCC3)cc1)C(=O)C2(C)C | inactive | – |
| COCCNc1cc(-c2ccccc2C)ncn1 | 15.8 µM (active) | – |
| NCCNCC1CCNCC1 | – | 2.44% [at 11.4 µM] (inactive) |
| CN(C)[C@H]1C(=O)C(C(=O)NCN2CCCC2)=C(O)[C@]2(O)C(=O)C3=C(O)c4c(O)cccc4[C@](C)(O)[C@H]3C[C@H]12 | – | -26.1% [at 11.4 µM] (inactive) |

| Compound | AC50 | activity, negative = inhibition |
| --- | --- | --- |
| CCC1=NN(C(=O)CCc2ccccc2)C(O)(C(F)(F)F)C1 (centres undefined) | 0.224 µM (active) | – |
| CCOC(=O)COc1c(OC)cc(Cl)cc1C1Nc2ccccc2C(=O)N1c1ccc(F)cc1 (centres undefined) | 0.501 µM (active) | – |
| O=C(O)c1ccc(SSc2ccc(C(=O)O)cn2)nc1 | 2.51 µM (active) | – |
| Cc1nc(SCC(=O)Nc2c(C)n(C)n(-c3ccccc3)c2=O)nc(C)c1C | inactive | – |
| C/C(=C\C(=O)c1ccc(Cl)cc1)NCc1ccc2c(c1)OCO2 | 2.51 µM (active) | – |
| O=[N+]([O-])c1ccc(CSCc2ccc(Cl)cc2)cc1 | 0.398 µM (active) | – |
| Cn1c(C(=O)N2COCC2(C)C)cc2c(=O)n3ccccc3nc21 | inactive | – |
| Cc1ccc(S(=O)(=O)CCCS(=O)(=O)c2ccc(C)cc2)cc1 | 10 µM (active) | – |
| O=C(NNC(=O)C1CC(c2cccnc2)=NO1)Nc1cccc(F)c1 (centres undefined) | inactive | – |
| COc1ccc2cc(CCNC(=O)C3CC3)c(=O)[nH]c2c1 | inactive | – |
| Cc1csc(NC(=O)CCNS(=O)(=O)c2ccc3c(c2)c(=O)n(C)c(=O)n3C)n1 | inactive | – |
| CC(=O)N(CC(O)CN(C(C)=O)c1c(I)c(C(=O)NC[C@@H](O)CO)c(I)c(C(=O)NC[C@@H](O)CO)c1I)c1c(I)c(C(=O)NC[C@@H](O)CO)c(I)c(C(=O)NC[C@@H](O)CO)c1I | – | -17% [at 25.6 µM] (inactive) |
| NC(N)=NC(N)=Nc1c(F)c(F)c(F)c(F)c1F | – | -5.72% [at 11.4 µM] (inactive) |
| CN(C)c1ccc(-c2ccc3ncnc(N(C)C)c3c2)cc1 | inactive | – |
| C[N+](C)(C)CCCCCC[N+](C)(C)C | inactive | – |
| CCOC(=O)CC1NC(=O)c2ccccc21 (centres undefined) | inactive | – |
| C/C(=C\C1CCCCC1)C(NC(=O)c1ccc(C(F)(F)F)cc1)c1ccc(-c2ccccc2)cc1 (centres undefined) | inactive | – |
| CCOC(=O)C1=C(C)NC(C)=C(C(=O)OC)[C@H]1c1cccc([N+](=O)[O-])c1 | 0.251 µM (active) | – |
| N#CC(C#N)=C(N)/C(C#N)=C/c1ccc(O)cc1 | inactive | – |
| Cc1nnc(NC(=O)c2cccc(NC(=O)C(C)C)c2)s1 | inactive | – |
| CCOc1ccc(Cl)cc1CNCCNCC(C)O (centres undefined) | inactive | – |
| NC(N)=N[C@H](CCC(=O)O)C(=O)O | inactive | – |
| CN1C(=O)/C(=C\c2ccccc2)Sc2ccc(C(=O)N3CCN(c4ccccn4)CC3)cc21 | 3.98 µM (active) | – |
| O=c1c(-c2cc(F)cc(F)c2)nc2cnc(Oc3ccccc3)nc2n1C1CC1 | inactive | – |
